The full ranking holds about 16,000 sequences; the median of “rpm ratio (pull-down/input)” is about 0.5, and the highest 2% start at about 5.5. Shown is part of a subset that was picked to be rich in the highest values.

In this assay the target is T1, MBP-FoxP3dN (Mus musculus, UniProt Q99JB6 188-423).
T1 sequence: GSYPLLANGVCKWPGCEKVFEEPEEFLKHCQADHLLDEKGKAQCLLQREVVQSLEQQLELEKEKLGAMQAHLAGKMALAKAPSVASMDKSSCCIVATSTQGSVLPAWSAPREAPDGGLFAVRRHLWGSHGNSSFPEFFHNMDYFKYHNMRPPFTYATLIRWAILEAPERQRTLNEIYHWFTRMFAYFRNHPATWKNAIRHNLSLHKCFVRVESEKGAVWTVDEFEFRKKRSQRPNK
As to the kind of experiment: PD-seq (MBP pull-down with sequencing); 20 mM Tris-HCl pH 7.5, 100 mM NaCl, 1.5 mM MgCl2, 0.4 uM protein, 0.1 uM dsDNA library, 30 min, room temperature, amylose pull-down; high values mean tight binding. The note with it: protein: recombinant; tags: His6-MBP; chain copies: 2; dsDNA, one strand shown. In a few lines:
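E. coli-expressed mouse FoxP3 or FoxP1 fragment, N-terminus removed and tagged with His6-MBP, was used at 0.4 µM against 0.1 µM of a Klenow-filled degenerate double-stranded DNA library. After 30 min at room temperature in Tris pH 7.5 buffer with NaCl and MgCl2, complexes were pulled down on amylose resin and washed three times. Binding is pull-down over input reads-per-million enrichment from pooled replicates of the proteinase K-released, PCR-barcoded, Illumina-sequenced DNA.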
In the case of “GATGATTGTTCTCCCAGCTGATGAATTGCCCGAATCGAGTAAACAAATTTTCCTAATCTTTCTGTTCAAGCGCCATCTAC”, the binding signal was 0.311 RPM ratio (pull-down/input).
As for “GATGATTGTTCTCCCAGCTGATGAATTTTATTACTCGAGTAAACAAATTTTCCTAATCTTTCTGTTCAAGCGCCATCTAC”, the figure is 1.04 RPM ratio (pull-down/input); as for “GATGATTGTTCTCCCAGCTGATGAATTTTTTTACTCGAGTAAACAAATTTTCCTAATCTTTCTGTTCAAGCGCCATCTAC”, 0.35 RPM ratio (pull-down/input).
In the case of “GATGATTGTTCTCCCAGCTGATGAATTATTTGTGTCGAGTAAACAAATTTTCCTAATCTTTCTGTTCAAGCGCCATCTAC”, the binding signal was 2.76 RPM ratio (pull-down/input).
As to “GATGATTGTTCTCCCAGCTGATGAATTGTTTTTGTCGAGTAAACAAATTTTCCTAATCTTTCTGTTCAAGCGCCATCTAC”, the binding signal is 4.16 RPM ratio (pull-down/input).
The value for “GATGATTGTTCTCCCAGCTGATGAATTTGTTTACTCGAGTAAACAAATTTTCCTAATCTTTCTGTTCAAGCGCCATCTAC” was 6.49 RPM ratio (pull-down/input).
As to “GATGATTGTTCTCCCAGCTGATGAATTTGCCTTGTCGAGTAAACAAATTTTCCTAATCTTTCTGTTCAAGCGCCATCTAC”, the binding signal is 1.15 RPM ratio (pull-down/input).
For the sequence “GATGATTGTTCTCCCAGCTGATGAATTGAGACTTTCGAGTAAACAAATTTTCCTAATCTTTCTGTTCAAGCGCCATCTAC”, the binding signal is 1.22 RPM ratio (pull-down/input).
As for “GATGATTGTTCTCCCAGCTGATGAATTGATTCAGTCGAGTAAACAAATTTTCCTAATCTTTCTGTTCAAGCGCCATCTAC”, the binding signal is 0.28 RPM ratio (pull-down/input).
As for “GATGATTGTTCTCCCAGCTGATGAATTTTTATTTTCGAGTAAACAAATTTTCCTAATCTTTCTGTTCAAGCGCCATCTAC”, the figure is 0.838 RPM ratio (pull-down/input); as for “GATGATTGTTCTCCCAGCTGATGAATTCTAGCCTTCGAGTAAACAAATTTTCCTAATCTTTCTGTTCAAGCGCCATCTAC”, 1.89 RPM ratio (pull-down/input).
As for “GATGATTGTTCTCCCAGCTGATGAATTGCGTAATTCGAGTAAACAAATTTTCCTAATCTTTCTGTTCAAGCGCCATCTAC”, the figure is 1.58 RPM ratio (pull-down/input); as for “GATGATTGTTCTCCCAGCTGATGAATTCACTTGTTCGAGTAAACAAATTTTCCTAATCTTTCTGTTCAAGCGCCATCTAC”, 1.02 RPM ratio (pull-down/input); as for “GATGATTGTTCTCCCAGCTGATGAATTCTTAATCTCGAGTAAACAAATTTTCCTAATCTTTCTGTTCAAGCGCCATCTAC”, 0.28 RPM ratio (pull-down/input).
As for “GATGATTGTTCTCCCAGCTGATGAATTATGTATCTCGAGTAAACAAATTTTCCTAATCTTTCTGTTCAAGCGCCATCTAC”, the figure is 5.75 RPM ratio (pull-down/input); as for “GATGATTGTTCTCCCAGCTGATGAATTTTCGCATTCGAGTAAACAAATTTTCCTAATCTTTCTGTTCAAGCGCCATCTAC”, 6.27 RPM ratio (pull-down/input).
For the sequence “GATGATTGTTCTCCCAGCTGATGAATTGCTGATGTCGAGTAAACAAATTTTCCTAATCTTTCTGTTCAAGCGCCATCTAC”, the binding signal was 0.843 RPM ratio (pull-down/input).
As to “GATGATTGTTCTCCCAGCTGATGAATTGTTCCTGTCGAGTAAACAAATTTTCCTAATCTTTCTGTTCAAGCGCCATCTAC”, the binding signal is 0.351 RPM ratio (pull-down/input).

For the origin of these results see publication PMC12820563, “FoxP3 forms a head-to-head dimer in vivo and stabilizes its multimerization on adjacent microsatellites”.
